# According to PubChem BioAssay AID504727 (Broad Institute, 2011):
# Active and inactive are the calls of the source.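 How the source made its calls: active means fitted half-maximal concentration AC50 at or below ten times the highest valid tested dose, with signal falling as DNA is displaced (actives reach about 34 µM in these data); inconclusive means flat fit at moderate signal loss, or poor fit quality; inactive means the rest, including signal rising instead of falling.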
# Test: acridine orange-DNA binding displacement – biochemical, fluorescence polarization, cherry-picked samples, set 2, artefact control for KSHV LANA DNA-binding inhibitor project, dose response (AID 504727)
# Settings: series mostly up to 35 µM
row,SMILES,AC50
1,CCOc1ccc2noc3c2c1C(=O)c1ccccc1-3,0.728 µM (active)
2,O=C(O)CCN1C(=O)/C(=C\c2ccc(-c3nc4ccccc4s3)o2)SC1=S,inactive
3,COC(=O)Cn1c(=NC(=O)c2sc3ccccc3c2Cl)sc2cc(S(N)(=O)=O)ccc21,inactive
4,CN1C(=O)NC(c2ccccc2[N+](=O)[O-])C2=C1CCCC2=O (stereo not drawn),29.7 µM (active)
5,CCN(CC)S(=O)(=O)N1CCN(S(=O)(=O)N2CCOCC2)CC1,inactive
6,COC(=O)c1ccccc1OCC(=O)N1CCN(c2ccc(Cl)cc2)CC1,inactive
7,COc1cccc(OC)c1C(=O)Nc1cc(C)on1,inactive
8,CCOC(=O)C1=C(COC(=O)c2ccc([N+](=O)[O-])s2)NC(=O)NC1C (stereo not drawn),inactive
9,COc1ccc(C(C)=O)cc1CN(C)C,inactive
10,CCN(CC)C(=O)C1c2ccccc2Oc2ccccc21,inactive
11,CC(C)CC(=O)Nc1nnc(CSCc2ccc(F)cc2)s1,inactive
12,CS(=O)(=O)Nc1nc2n(n1)C(c1ccccc1)C=C(c1ccc(Br)cc1)N2 (stereo not drawn),18 µM (active)
13,O=C(Cn1ncc(N2CCCC2)c(Cl)c1=O)c1ccc(Cl)cc1,inactive
14,Cn1cc(C(=O)c2ccc(Cl)cc2Cl)cc1C(=O)N/N=C(\N)COc1ccccc1,inactive
15,CCOc1ccc(/C=C2\CCCc3c2nc2ccccc2c3C(=O)O)cc1OC,1.73 µM (active)
16,CCC(C)[C@H](NC(=O)[C@@H]1Cc2ccccc2CN1)C(=O)Nc1ccc2c(c1)OCO2 (stereo partly drawn),inactive
17,COc1cccc(NC(=O)CN(C)C(=O)c2cc3ccccc3cc2OC)c1,inactive
18,CC(C)(CS(=O)(=O)[O-])NC(=O)CC[N+](C)(C)CCO,inactive
19,CCOC(=O)c1cnc(SC)nc1Sc1ccc(Cl)cc1Cl,inactive

row,SMILES,AC50
1,O=C(O)c1ccccc1C1=Nc2ccc(O)cc2Oc2cc(O)ccc21,13.4 µM (active)
2,c1ccc(-c2cn3nc(-c4ccccc4)c(-c4ccccc4)nc3n2)cc1,23 µM (active)
3,COc1cc(SC)ccc1C(=O)OCC(=O)N1CCN(C(C)=O)CC1,inactive
4,O=C(O)C(Cc1ccccc1)N1C(=O)/C(=C/C=C/c2ccco2)SC1=S (stereo not drawn),inactive
5,O=C(CCn1c(=S)oc2ccccc21)N1CCN(c2ccc(F)cc2)CC1,inactive
6,COc1ccc2noc3c2c1C(=O)c1ccccc1-3,0.241 µM (active)
7,CC(C)C(C(=O)O)N1C(=O)/C(=C/C=C/c2ccco2)SC1=S (stereo not drawn),inactive
8,O=C(O)Cc1c[nH]c2cccc(O)c12,inactive
9,Cc1cc2c(N)cccc2nn1,inactive
10,CC(Sc1ncccn1)C(=O)NNC(=O)c1cccc(Cl)c1 (stereo not drawn),inactive
11,O=C1C=C(c2ccoc2)N2CCC[C@H]2C1,inactive
12,Cc1cccc(N2C(=O)c3cccc4c(N)ccc(c34)C2=O)c1,4.82 µM (active)
13,O=C(Nc1cc(Cl)ccc1-n1cncn1)c1cccs1,inactive
14,O=C1C=CC2=C3c4cc(O)c(O)cc4CC3(O)COC2=C1O (stereo not drawn),inactive
15,O=c1cc(-c2ccc(O)c(O)c2)oc2cc(O[C@@H]3O[C@H](CO)[C@@H](O)[C@H](O)[C@H]3O)cc(O)c12,inactive
16,Cc1ccc(/C=C/S(=O)(=O)N2CCC(C(=O)O)CC2)cc1,inactive
17,CC1Cc2ccccc2N1C(=O)CCS(=O)(=O)c1cccs1 (stereo not drawn),inactive
18,O=C(OCCN1C(=O)c2cccc3c(N4CCOCC4)ccc(c23)C1=O)c1ccc(Cl)cc1,18.5 µM (active)
19,COc1ccc(S(=O)(=O)N2CCC(C(=O)N3CCCCC3)CC2)cc1,inactive
